Measured values: PubChem BioAssay (EPA / NIEHS)
Inconclusive results are not listed. Activity calls are given as the source filed them. How the source made its calls: active means hit-call score of the fitted dose curve at least 0.9, where 1 is the maximum; inconclusive means response in the unintended direction; inactive means score below 0.9.

Experiments:
[1] = target: human Acetylcholinesterase (AChE), ACHE (gene 43) (UniProt P22303); assay: NVS_ENZ_hAChE: NovaScreen (NVS) Enzymatic Assay for human Acetylcholinesterase (AChE) (AID 2283129)
Chain of human Acetylcholinesterase (AChE), ACHE (gene 43) (P22303 whole entry, looked up): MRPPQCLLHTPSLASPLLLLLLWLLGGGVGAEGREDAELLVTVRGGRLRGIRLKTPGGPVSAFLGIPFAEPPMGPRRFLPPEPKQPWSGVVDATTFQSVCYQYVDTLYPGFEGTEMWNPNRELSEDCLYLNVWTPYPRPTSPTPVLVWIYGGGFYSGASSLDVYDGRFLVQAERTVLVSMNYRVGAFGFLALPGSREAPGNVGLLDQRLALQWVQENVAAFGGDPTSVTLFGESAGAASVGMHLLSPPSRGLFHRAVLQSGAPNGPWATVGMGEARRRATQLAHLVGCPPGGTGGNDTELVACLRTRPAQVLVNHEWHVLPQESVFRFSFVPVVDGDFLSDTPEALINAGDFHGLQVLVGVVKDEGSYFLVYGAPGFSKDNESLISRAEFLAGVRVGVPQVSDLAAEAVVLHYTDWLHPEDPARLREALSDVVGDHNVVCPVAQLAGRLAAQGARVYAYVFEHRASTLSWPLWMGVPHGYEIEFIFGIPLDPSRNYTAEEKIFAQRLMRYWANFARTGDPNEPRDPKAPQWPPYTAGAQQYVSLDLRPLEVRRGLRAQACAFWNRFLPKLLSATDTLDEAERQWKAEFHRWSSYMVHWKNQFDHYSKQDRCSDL
Method in brief: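 Actives from a duplicate single-point screen (25 uM) were followed up in concentration series. Enzyme activity read by absorbance (colorimetric) 0.33 hour after dosing, cell-free, normalized to DMSO, with loss of signal scored.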

[2] = target: human Protein Tyrosine Phosphatase Receptor Type C (PTPRC), PTPRC (gene 5788) (UniProt P08575); assay: NVS_ENZ_hPTPRC: NovaScreen (NVS) Enzymatic Assay for human Protein Tyrosine Phosphatase Receptor Type C (PTPRC) (AID 2283212)
Method in brief: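 Absorbance-based phosphatase activity of human PTPRC protein extracted from yeast was measured 1 h post-dosing. Compounds first tested at 25 uM in duplicate, then those passing threshold in singleton concentration series to 50 uM.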

[3] = target: Voltage-dependent N-type calcium channel subunit alpha-1B (Rattus norvegicus) (UniProt Q02294); assay: NVS_IC_rCaChN: NovaScreen (NVS) Ion Channel Assay for rat Calcium Channel, Type N (CaChN) (AID 2283317)
[4] = target: human p21 Activated Kinase 4 (PAK4), PAK4 (gene 10298) (UniProt O96013); assay: NVS_ENZ_hPAK4: NovaScreen (NVS) Enzymatic Assay for human p21 Activated Kinase 4 (PAK4) (AID 2283189)
Chain of human p21 Activated Kinase 4 (PAK4), PAK4 (gene 10298) (O96013 whole entry, looked up): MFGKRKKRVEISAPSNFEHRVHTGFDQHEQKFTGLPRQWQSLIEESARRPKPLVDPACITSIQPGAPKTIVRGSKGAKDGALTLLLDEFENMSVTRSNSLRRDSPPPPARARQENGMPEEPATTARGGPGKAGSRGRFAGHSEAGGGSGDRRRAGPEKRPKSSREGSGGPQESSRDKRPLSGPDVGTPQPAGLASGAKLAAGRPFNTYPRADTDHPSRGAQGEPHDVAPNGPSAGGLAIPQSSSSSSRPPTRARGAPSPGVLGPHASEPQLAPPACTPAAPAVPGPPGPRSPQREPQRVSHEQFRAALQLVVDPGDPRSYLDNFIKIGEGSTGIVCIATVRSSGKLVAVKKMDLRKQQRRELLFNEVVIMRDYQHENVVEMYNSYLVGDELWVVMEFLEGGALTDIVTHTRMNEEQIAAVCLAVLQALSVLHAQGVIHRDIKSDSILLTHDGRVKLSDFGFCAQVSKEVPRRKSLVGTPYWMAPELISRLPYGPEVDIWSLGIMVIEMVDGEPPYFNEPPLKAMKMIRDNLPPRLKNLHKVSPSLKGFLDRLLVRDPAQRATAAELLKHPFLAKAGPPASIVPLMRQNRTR
Method in brief: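 Extracted PAK4 enzyme activity read by fluorescence with mobility-shift separation 1 h after chemical addition. Duplicate single-concentration screen at 25 uM, DMSO as negative control.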

[5] = target: Norway rat Vesicular Monoamine Transporter (VMAT2), neurotransmitter transporter, Slc18a2 (gene 25549) (UniProt Q01827); assay: NVS_TR_rVMAT2: NovaScreen (NVS) Transporter Assay for Norway rat Vesicular Monoamine Transporter (VMAT2), neurotransmitter transporter (AID 2283376);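 further: actives lower the bound radioligand signal below the DMSO level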
Chain of Norway rat Vesicular Monoamine Transporter (VMAT2), neurotransmitter transporter, Slc18a2 (gene 25549) (Q01827 whole entry, looked up): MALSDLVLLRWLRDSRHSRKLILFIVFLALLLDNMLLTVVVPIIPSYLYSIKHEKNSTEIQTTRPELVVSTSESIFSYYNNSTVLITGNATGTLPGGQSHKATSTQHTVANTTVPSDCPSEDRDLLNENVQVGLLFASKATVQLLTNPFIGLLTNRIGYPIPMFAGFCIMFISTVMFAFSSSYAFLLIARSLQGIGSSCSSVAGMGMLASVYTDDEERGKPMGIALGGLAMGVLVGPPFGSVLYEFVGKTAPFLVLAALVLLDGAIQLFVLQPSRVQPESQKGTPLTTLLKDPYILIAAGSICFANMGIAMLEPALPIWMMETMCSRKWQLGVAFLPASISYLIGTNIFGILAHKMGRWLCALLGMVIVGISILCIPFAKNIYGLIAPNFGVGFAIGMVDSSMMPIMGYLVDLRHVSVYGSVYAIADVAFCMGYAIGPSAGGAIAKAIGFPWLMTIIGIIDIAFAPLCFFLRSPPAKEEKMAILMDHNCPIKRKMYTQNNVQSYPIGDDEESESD
Method in brief: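 Using rat forebrain membranes, specific radioligand binding to VMAT2 was measured by filtration and scintillation counting after 1 hour. Chemicals screened at 25 uM in duplicate, actives retested in concentration series, DMSO baseline.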

[6] = target: human AMP-activated Protein Kinase, alpha 1 (AMPKa1), PRKAA1 (gene 5562) (UniProt Q13131); assay: NVS_ENZ_hAMPKa1: NovaScreen (NVS) Enzymatic Assay for human AMP-activated Protein Kinase, alpha 1 (AMPKa1) (AID 2283130)
Method in brief: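 Compounds were screened in duplicate at 25 uM, and those reaching ~30% inhibition were titrated up to 50 uM. The enzyme was recombinant human AMPKα1, and kinase turnover was read by fluorescence/mobility shift 1 h post-dosing as loss of signal versus DMSO.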

[7] = target: human Aurora Kinase A - serine/threonine-protein Kinase 6 (AurA), AURKA (gene 6790) (UniProt O14965); assay: NVS_ENZ_hAurA: NovaScreen (NVS) Enzymatic Assay for human Aurora Kinase A - serine/threonine-protein Kinase 6 (AurA) (AID 2283142)
Chain of human Aurora Kinase A - serine/threonine-protein Kinase 6 (AurA), AURKA (gene 6790) (O14965 whole entry, looked up): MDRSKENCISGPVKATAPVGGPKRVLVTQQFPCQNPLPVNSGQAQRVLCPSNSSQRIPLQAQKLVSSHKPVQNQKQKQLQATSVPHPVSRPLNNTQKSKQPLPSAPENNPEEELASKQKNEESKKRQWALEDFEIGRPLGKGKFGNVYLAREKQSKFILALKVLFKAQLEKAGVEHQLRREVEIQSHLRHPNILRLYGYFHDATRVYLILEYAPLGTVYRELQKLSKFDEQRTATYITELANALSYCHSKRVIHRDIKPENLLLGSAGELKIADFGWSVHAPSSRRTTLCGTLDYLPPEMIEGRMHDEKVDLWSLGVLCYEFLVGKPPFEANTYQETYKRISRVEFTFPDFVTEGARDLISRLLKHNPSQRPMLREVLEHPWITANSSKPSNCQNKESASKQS
Method in brief: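 Recombinant human AurA activity read by fluorescence after mobility-shift separation of product from substrate; 1 hour incubation. Chemicals first run in duplicate at 25 uM, then concentration series to 50 uM if over threshold; fitted relative to DMSO.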

[8] = target: human Fibroblast Growth Factor Receptor 1 (FGFR1), FGFR1 (gene 2260) (UniProt P11362); assay: NVS_ENZ_hFGFR1: NovaScreen (NVS) Enzymatic Assay for human Fibroblast Growth Factor Receptor 1 (FGFR1) (AID 2283159);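 further: hits lower the signal so potencies describe inhibitors of the kinase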
Method in brief: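 Cell-free recombinant kinase with fluorescent substrate, product separated by electrophoretic mobility shift; read 1 hour after dosing, loss of signal relative to DMSO. Initial screen in duplicate at 25 uM, actives followed in concentration series.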

[9] = target: human Raf-1 Proto-Oncogene, serine/threonine Kinase (RAF1), RAF1 (gene 5894) (UniProt P04049); assay: NVS_ENZ_hRAF1: NovaScreen (NVS) Enzymatic Assay for human Raf-1 Proto-Oncogene, serine/threonine Kinase (RAF1) (AID 2283216)
Method in brief: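 Single-point screening at 25 uM (duplicate), followed by singleton concentration-response to 50 uM maximum for chemicals exceeding threshold. Enzyme activity from fluorescent substrate-product mobility-shift separation after 1 h, relative to DMSO.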

[10] = target: human Caspase 2 (CASP2), CASP2 (gene 835) (UniProt P42575); assay: NVS_ENZ_hCASP2: NovaScreen (NVS) Enzymatic Assay for human Caspase 2 (CASP2) (AID 2283135)
Method in brief: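 Single-point duplicate testing at 25 uM preceded concentration series topping at 50 uM. Activity of the recombinant E. coli-derived protease was followed by fluorescent substrate cleavage 1 h post-dosing, relative to DMSO.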

[11] = target: human Matrix Metalloproteinase-1 (MMP1), MMP1 (gene 4312) (UniProt P03956); assay: NVS_ENZ_hMMP1: NovaScreen (NVS) Enzymatic Assay for human Matrix Metalloproteinase-1 (MMP1) (AID 2283181)
Chain of human Matrix Metalloproteinase-1 (MMP1), MMP1 (gene 4312) (P03956 whole entry, looked up): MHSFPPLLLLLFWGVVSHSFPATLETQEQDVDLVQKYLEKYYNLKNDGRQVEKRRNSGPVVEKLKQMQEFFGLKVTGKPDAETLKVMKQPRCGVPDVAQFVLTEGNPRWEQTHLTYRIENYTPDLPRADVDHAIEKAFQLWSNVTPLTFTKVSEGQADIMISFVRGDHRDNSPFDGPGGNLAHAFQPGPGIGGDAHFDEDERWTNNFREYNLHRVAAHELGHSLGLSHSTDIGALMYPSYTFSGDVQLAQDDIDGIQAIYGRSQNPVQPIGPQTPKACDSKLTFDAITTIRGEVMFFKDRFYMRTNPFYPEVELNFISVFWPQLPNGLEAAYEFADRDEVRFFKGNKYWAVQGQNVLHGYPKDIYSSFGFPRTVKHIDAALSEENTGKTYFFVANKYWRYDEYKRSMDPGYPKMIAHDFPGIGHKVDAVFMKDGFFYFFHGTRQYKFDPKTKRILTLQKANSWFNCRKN
Method in brief: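 Cell-free fluorescent substrate assay of human MMP1, read after 1 h. A single 25 uM duplicate screen was followed by concentration series to a maximum of 50 uM for actives meeting threshold; inhibition analysed against DMSO baseline.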

[12] = target: rat Acetylcholinesterase (AChE), Ache (gene 83817) (UniProt P37136); assay: NVS_ENZ_rAChE: NovaScreen (NVS) Enzymatic Assay for rat Acetylcholinesterase (AChE) (AID 2283233)
Chain of rat Acetylcholinesterase (AChE), Ache (gene 83817) (P37136 whole entry, looked up): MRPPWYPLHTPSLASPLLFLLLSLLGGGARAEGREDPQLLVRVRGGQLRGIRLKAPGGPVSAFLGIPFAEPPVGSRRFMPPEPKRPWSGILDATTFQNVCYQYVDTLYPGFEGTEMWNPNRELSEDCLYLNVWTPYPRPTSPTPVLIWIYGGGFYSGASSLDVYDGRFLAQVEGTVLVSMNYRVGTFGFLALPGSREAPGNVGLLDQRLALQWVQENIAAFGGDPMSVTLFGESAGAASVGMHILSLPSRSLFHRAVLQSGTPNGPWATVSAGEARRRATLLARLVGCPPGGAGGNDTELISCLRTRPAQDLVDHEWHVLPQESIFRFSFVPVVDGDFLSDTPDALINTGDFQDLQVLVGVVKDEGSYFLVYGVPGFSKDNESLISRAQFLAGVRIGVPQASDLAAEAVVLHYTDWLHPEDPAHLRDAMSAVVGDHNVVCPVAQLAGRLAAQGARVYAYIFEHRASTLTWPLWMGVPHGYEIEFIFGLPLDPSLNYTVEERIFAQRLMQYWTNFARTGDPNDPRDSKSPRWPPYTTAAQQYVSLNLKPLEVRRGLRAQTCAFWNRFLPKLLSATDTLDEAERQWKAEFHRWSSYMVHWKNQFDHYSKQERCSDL
Method in brief: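 Compounds first screened at 25 uM in duplicate, then those passing threshold tested in concentration series up to 50 uM, against AChE from rat brain membranes. Enzyme activity read by absorbance at 0.33 h; inhibition scored versus DMSO.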

[13] = tested on: rat Monoamine Oxidase, MAO-A, Peripheral (MAOAP), gene 29253; assay: NVS_ENZ_rMAOAP: NovaScreen (NVS) Enzymatic Assay for rat Monoamine Oxidase, MAO-A, Peripheral (MAOAP) (AID 2283237)
Method in brief: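 Scintillation counting tracked MAO-A activity in a cell-free rat liver mitochondrial membrane prep, read 1.17 hours after compound addition. Single-point duplicate testing at 25 uM preceded concentration-response follow-up; activity was fitted relative to DMSO.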

[14] = target: rat Monoamine Oxidase, MAO-B, Peripheral (MAOBP), Maob (gene 25750) (UniProt P19643); assay: NVS_ENZ_rMAOBP: NovaScreen (NVS) Enzymatic Assay for rat Monoamine Oxidase, MAO-B, Peripheral (MAOBP) (AID 2283242)
Chain of rat Monoamine Oxidase, MAO-B, Peripheral (MAOBP), Maob (gene 25750) (P19643 whole entry, looked up): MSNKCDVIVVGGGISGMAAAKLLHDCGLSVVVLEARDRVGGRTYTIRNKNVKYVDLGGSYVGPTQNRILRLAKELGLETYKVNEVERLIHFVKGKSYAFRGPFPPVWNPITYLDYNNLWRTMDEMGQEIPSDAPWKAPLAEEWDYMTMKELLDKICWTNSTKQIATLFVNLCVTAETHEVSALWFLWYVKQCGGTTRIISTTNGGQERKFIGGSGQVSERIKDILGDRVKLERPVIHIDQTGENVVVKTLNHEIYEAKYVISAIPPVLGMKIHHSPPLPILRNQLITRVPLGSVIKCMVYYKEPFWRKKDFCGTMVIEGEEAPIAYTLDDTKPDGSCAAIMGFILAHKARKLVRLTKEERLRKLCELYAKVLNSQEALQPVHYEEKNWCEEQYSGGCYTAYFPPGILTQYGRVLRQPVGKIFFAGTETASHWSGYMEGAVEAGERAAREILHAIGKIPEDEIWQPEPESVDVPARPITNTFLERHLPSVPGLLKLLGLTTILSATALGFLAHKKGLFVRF

[15] = target: human Neonicotinoid receptor (NNR), CHRNA2 (gene 1135) (UniProt Q15822); assay: NVS_LGIC_hNNR_NBungSens: NovaScreen (NVS) Ligand-Gated Ion Channel Assay for human Neonicotinoid receptor (NNR) (AID 2283313)
Method in brief: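 Compounds first screened in duplicate at 25 uM, then actives re-tested in single-replicate dose series up to 50 uM. Binding measured as displacement of specific radioligand from neuroblastoma membrane receptors after 2 h, scintillation read on filters.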

[16] = target: human Ephrin type-A Receptor 2 (EphA2), EPHA2 (gene 1969) (UniProt P29317); assay: NVS_ENZ_hEphA2: NovaScreen (NVS) Enzymatic Assay for human Ephrin type-A Receptor 2 (EphA2) (AID 2283155)
Chain of human Ephrin type-A Receptor 2 (EphA2), EPHA2 (gene 1969) (P29317 whole entry, looked up): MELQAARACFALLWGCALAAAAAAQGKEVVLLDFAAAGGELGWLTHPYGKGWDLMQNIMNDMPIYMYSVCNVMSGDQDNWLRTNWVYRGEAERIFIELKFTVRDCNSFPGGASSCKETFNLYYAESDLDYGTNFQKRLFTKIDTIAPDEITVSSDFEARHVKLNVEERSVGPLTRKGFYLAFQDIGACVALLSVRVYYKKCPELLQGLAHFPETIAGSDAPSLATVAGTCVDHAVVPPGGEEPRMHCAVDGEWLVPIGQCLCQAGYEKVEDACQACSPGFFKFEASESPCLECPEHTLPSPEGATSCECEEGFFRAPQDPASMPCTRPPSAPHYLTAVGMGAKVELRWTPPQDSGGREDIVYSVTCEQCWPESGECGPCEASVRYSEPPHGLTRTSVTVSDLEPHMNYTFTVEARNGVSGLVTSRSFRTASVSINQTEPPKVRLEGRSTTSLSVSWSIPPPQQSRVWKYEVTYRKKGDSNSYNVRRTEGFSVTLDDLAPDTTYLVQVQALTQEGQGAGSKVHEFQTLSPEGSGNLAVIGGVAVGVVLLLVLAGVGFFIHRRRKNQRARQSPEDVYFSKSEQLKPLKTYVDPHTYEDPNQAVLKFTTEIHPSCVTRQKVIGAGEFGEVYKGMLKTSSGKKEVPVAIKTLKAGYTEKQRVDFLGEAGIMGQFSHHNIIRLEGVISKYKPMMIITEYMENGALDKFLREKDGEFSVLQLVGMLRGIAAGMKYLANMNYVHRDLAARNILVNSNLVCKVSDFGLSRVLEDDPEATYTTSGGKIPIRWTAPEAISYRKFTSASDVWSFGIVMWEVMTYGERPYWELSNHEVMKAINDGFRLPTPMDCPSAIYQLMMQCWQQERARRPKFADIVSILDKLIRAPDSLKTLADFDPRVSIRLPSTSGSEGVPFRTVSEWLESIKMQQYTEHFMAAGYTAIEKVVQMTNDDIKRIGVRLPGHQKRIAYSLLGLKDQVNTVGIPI
Method in brief: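 Enzyme activity of recombinant EphA2 read by fluorescence after mobility-shift separation, 1 h after dosing. Chemicals first tested at 25 uM (duplicate); those passing threshold run as concentration series, top 50 uM, single replicate, relative to DMSO.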

CS(=O)(=O)c1ccc([C@@H](C[C@H]2CCC(=O)C2)C(=O)Nc2cnccn2)cc1Cl
outcome [1]: inactive | AC50 [2]: 16.6 µM (active) | outcome [3]: inactive

COc1ccc(-n2nc(C(F)F)cc2-c2ccc(S(C)=O)cc2)cc1 (configuration not stated)
outcome [1]: inactive | outcome [4]: inactive | AC50 [5]: 4.96 µM (active)

CN1C(=O)N(c2ccccc2Br)Cc2cnc(Nc3ccc4c(c3)OCC(CO)O4)nc21 (configuration not stated)
outcome [6]: inactive | AC50 [7]: 5.65 µM (active) | AC50 [8]: 5.9 nM (active) | AC50 [4]: 8.54 µM (active) | AC50 [9]: 3.59 nM (active)

COc1ccc2cc(S(=O)(=O)N[C@H](CC(=O)N[C@H](Cc3ccc(CN4[C@H](C)CCC[C@@H]4C)cc3)C(=O)N(C)C(C)C)c3ccc4c(c3)OCO4)ccc2c1
outcome [1]: inactive | outcome [10]: inactive | outcome [11]: inactive | AC50 [12]: 30.6 µM (active) | AC50 [13]: 36 µM (active) | outcome [14]: inactive

O=c1[nH]c2ccc(S(=O)CCN3CCC(Cc4ccc(F)cc4)CC3)cc2o1 (configuration not stated)
AC50 [1]: 3.71 µM (active) | outcome [11]: inactive | AC50 [12]: 5.31 µM (active) | AC50 [15]: 5.31 µM (active)

Cc1ccc(C(C)(C)C)c(O)c1
outcome [16]: inactive
